Measured values: PubChem BioAssay (Tox21)
Records with an inconclusive call do not appear. Entries that show only a call come without a potency. Calls of active or inactive are those of the source. Calls come from the whole dose curve; as a rule, active = well fitted cell-killing curve with a large enough effect in the repeat runs; inconclusive = weak or mixed curves, or effect the other way; inactive = flat fitted curve, though single readings scatter.

Experiment: cAMP Responsive Elements (CRE) small molecule agonists, cell-based qHTS assay: qHTS cell viability counter screen (AID 2060914); note: nearly all actives have a fitted effect of over 50% in size
Conditions: CRE-bla HEK293T viability, CellTiter-Glo luminescence, 5 h; series mostly up to 92.4 µM
Summary of the method: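 Cytotoxicity was measured as ATP luminescence (CellTiter-Glo, 30 min at room temperature) in the same wells as the CRE-bla FRET read-out. HEK293T CRE-bla cells had 3 h compound exposure at 37C/5% CO2.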

| SMILES | Potency |
| --- | --- |
| CNC(=O)Oc1cccc2ccccc12 | inactive |
| CCCSP(=O)(OCC)SCCC | inactive |
| O=C(CCCN1CCC2(CC1)C(=O)NCN2c1ccccc1)c1ccc(F)cc1 | inactive |
| Cc1nc2ccccc2c(=O)n1-c1ccccc1Cl | inactive |
| O=S1OC[C@@H]2[C@H](CO1)[C@]1(Cl)C(Cl)=C(Cl)[C@@]2(Cl)C1(Cl)Cl (some centres not stated) | inactive |
| N#CCCl | inactive |
| N#CSCSC#N | inactive |
| C[C@]12CCC(=O)C[C@@H]1CC[C@@H]1[C@@H]2CC[C@]2(C)[C@@H](O)CC[C@@H]12 | inactive |
| Oc1c(Cl)cccc1Cl | inactive |
| CC1(C)C(C=C(Cl)Cl)C1C(=O)OC(C#N)c1ccc(F)c(Oc2ccccc2)c1 (configuration not stated) | inactive |
| C[C@@H]1CC[C@H]2[C@@H](C)C(=O)O[C@@H]3O[C@@]4(C)CC[C@@H]1[C@]32OO4 | inactive |
| CC(C)OC(=O)C(O)(c1ccc(Cl)cc1)c1ccc(Cl)cc1 | inactive |
| CSC(=O)c1c(C(F)F)nc(C(F)(F)F)c(C(=O)SC)c1CC(C)C | inactive |
| COP(=S)(OC)Oc1ccc(S(=O)(=O)N(C)C)cc1 | inactive |
| CCCOCC(=Nc1ccc(Cl)cc1C(F)(F)F)n1ccnc1 | inactive |
| [O-][Br+2]([O-])O | inactive |
| CCCCN(CC)c1c([N+](=O)[O-])cc(C(F)(F)F)cc1[N+](=O)[O-] | inactive |
